According to PubChem BioAssay (NCI):
Compounds without any hit were thinned out: in the full panel of roughly 79,000, 15% have a hit. Active and inactive are the calls of the source. Cut-off read from the data, not from the text of the source: active = growth inhibition above about 70%; inactive = the rest.

Tests used:
[1] = NCI Yeast Anticancer Drug Screen. Data for the rad50 strain (AID 155);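 note: 0% = growth of vehicle-only cultures of the same strain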; conditions: S. cerevisiae rad50 strain growth inhibition; at 50.0 µM; stronger effect = higher value
Procedure, shortened: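 Readout: growth inhibition relative to vehicle-treated cultures. Compound exposure was carried out in a genetically defined yeast strain deficient in DNA damage repair.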

[2] = NCI Yeast Anticancer Drug Screen. Data for the mec2-1 strain (AID 157); conditions: S. cerevisiae mec2-1 strain, at 50.0 µM, stronger effect = higher value
Procedure, shortened: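 Readout is yeast growth inhibition, normalised to vehicle-treated controls, in the mec2-1 strain exposed to compound.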

[3] = NCI Yeast Anticancer Drug Screen. Data for the sgs1 mgt1 strain (AID 161);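 note: 0% = growth of cultures given vehicle only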; conditions: S. cerevisiae sgs1 mgt1 strain, at 50.0 µM, stronger effect = higher value
Procedure, shortened: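 Growth of a repair-deficient yeast mutant was monitored after compound treatment and expressed as inhibition relative to vehicle-treated cultures.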

[4] = NCI Yeast Anticancer Drug Screen. Data for the cln2 rad14 strain (AID 165);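 note: 0% = growth equal to vehicle treated cultures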; conditions: S. cerevisiae cln2 rad14 strain, at 50.0 µM, stronger effect = higher value
Procedure, shortened: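 Relative to vehicle controls, growth inhibition of compound-treated cln2 rad14 yeast was recorded.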

[5] = NCI Yeast Anticancer Drug Screen. Data for the bub3 strain (AID 167); conditions: S. cerevisiae bub3 mutant strain, at 50.0 µM, stronger effect = higher value
Procedure, shortened: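 Readout: yeast growth inhibition, expressed relative to vehicle-only wells. The test organism is a mutant strain from a panel with lesions in DNA repair or checkpoint genes.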

[6] = NCI Yeast Anticancer Drug Screen. Data for the mlh1 rad18 strain (AID 175); conditions: S. cerevisiae mlh1 rad18 strain growth inhibition; at 50.0 µM; stronger effect = higher value
Procedure, shortened: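 Test agents were incubated with a yeast strain of defined genotype (DNA damage repair defect). Inhibition of growth was derived by comparison with vehicle-exposed cultures.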

Measured: growth inhibition

Clc1ccc(NC2=NCCN=C(Nc3ccc(Cl)cc3)SS2)cc1
inactive: [1] 23.7% | [2] 14.2% | [3] 39.8% | [4] 17.4% | [5] 37.5% | [6] 20.7%

Cc1ccc(C(=O)N(Cc2ccccc2)Cc2ccccc2)cc1N=NN(C)C
inactive: [1] -44.8% | [2] -39.5% | [3] -55.6% | [4] -8.2% | [5] -31.4% | [6] -22.2%

CCOC(OCC)C(=O)NNC(C)C
inactive: [1] 15.4% | [2] -7.85% | [3] -2.15% | [4] -39.9% | [5] 10% | [6] -13.9%

CCCCCCCCCCCCCOCC(=O)OC
inactive: [1] -0.75% | [2] 20.8% | [3] -4.9% | [4] -29% | [5] 12.9% | [6] 1.6%

CCn1ncc2ccc(N(CO)CO)cc21
inactive: [1] -2.4% | [2] 22.1% | [3] -13.6% | [4] -20.2% | [5] -22.6% | [6] 4.1%

CCc1ccc(COC(=O)NC)nc1
inactive: [1] 38% | [2] -0.75% | [3] 4% | [4] -18% | [5] -0.2% | [6] 19.6%

Oc1ccc(-c2csc(Nc3ccccn3)n2)cc1O
active: [1] 98.4% | [2] 99% | [3] 99% | [4] 97.2% | [5] 97.7% | [6] 98.8%

COc1cccc2c1oc(=O)c1ccccc12
inactive: [1] 9.55% | [2] -6.75% | [3] -19.6% | [4] -66.8% | [5] -2.35% | [6] -5.85%

COc1ccc2c(CCNC(C)=O)c(C(C)=O)[nH]c2c1
inactive: [1] -9.65% | [2] -3.25% | [3] 12.4% | [4] 15.5% | [5] -12.3% | [6] 36.1%

CCCCCCCCCCCCCCCCSC1=C(Cl)C(=O)C(OC)=C(OC)C1=O
inactive: [1] 25.6% | [2] -4.7% | [3] 21.1% | [4] -26% | [5] 0.25% | [6] 9.4%

COc1ccc(F)cc1N
inactive: [1] 2% | [2] -17.8% | [3] 5.15% | [4] -7.35% | [5] 11.8% | [6] -18.7%

Cc1coc2c1C1OC(=O)C3(C/C=C\C(C)C2)OC13 (stereo not drawn)
inactive: [1] 0.15% | [2] -32.6% | [3] -2.55% | [4] -6.3% | [5] -13.9% | [6] -5.95%

C/C(=N\N(c1ccccc1)c1ccccc1)c1c(O)cc(C)oc1=O
inactive: [1] -25.8% | [2] 8.2% | [3] 12.9% | [4] -27.4% | [5] 3.05% | [6] 14.8%

Cc1cccc[n+]1CC(=O)c1ccccc1
inactive: [1] 17.2% | [2] 31.2% | [3] 34.5% | [4] -3.65% | [5] 18.6% | [6] 20.9%

CCOC(=O)CCc1c(C)c2c(OC(C)=O)cc(OC(C)=O)cc2oc1=O
inactive: [1] 31.6% | [2] 0.9% | [3] 17.4% | [4] 13.4% | [5] -1.05% | [6] 2.4%

CCOC(=O)/C=C/C(=O)[O-].CCOC(=O)/C=C/C(=O)[O-].NC1CCCCC1N.[Pt+4]
inactive: [1] 19.2% | [2] 25.9% | [3] 19.4% | [4] -2.1% | [5] 20.1% | [6] 10.2%

N#Cc1ccc(OCCCOc2ccc(C#N)cc2)cc1
inactive: [1] 8.15% | [2] 12.2% | [3] 9.65% | [4] 5.3% | [5] 46.2% | [6] -4.15%

CC(=O)C(CCC(=O)O)(CCC(=O)O)c1ccccc1
inactive: [1] 2% | [2] 21.6% | [3] 5.3% | [4] -49.4% | [5] 13.7% | [6] 20.2%

O=c1[nH]nc(-c2ccccc2)n1/N=C/c1ccncc1
inactive: [1] 21.7% | [2] 16.4% | [3] 15.4% | [4] 10.2% | [5] 17.6% | [6] 22.7%

CCNc1nnc(-c2nsc3ccccc23)s1
inactive: [1] -12.7% | [2] -36.1% | [3] -10.1% | [4] -11.5% | [5] -27.5% | [6] -18.9%

CCOC(=O)c1cc(O)cc(=O)n1C1OC(COC(=O)c2ccccc2)C(OC(=O)c2ccccc2)C1OC(=O)c1ccccc1 (stereo not drawn)
inactive: [1] 49.5% | [2] -19.4% | [3] 32.6% | [4] 3.35% | [5] -9.15% | [6] -10.8%

O=Cc1cc2c(cc1-c1cc3c(cc1C=O)OCO3)OCO2
inactive: [1] -3.4% | [2] 8.25% | [3] 6.6% | [4] 9.85% | [5] 13.1% | [6] 0.75%

CC(C)CC(=O)CCc1ccccc1
inactive: [1] -45% | [2] -19.9% | [3] -46.9% | [4] -6.35% | [5] -29.1% | [6] -3.55%

CCOC(=O)NC(Nc1ccc(F)c(F)c1)(C(=O)OCC)C(F)(F)F (stereo not drawn)
inactive: [1] 5.4% | [2] -1.3% | [3] -9.1% | [4] 15.4% | [5] 9.75% | [6] 39.5%

COc1ccc(-c2c(C(C)=O)c(-c3ccccc3)n(C3OC(CO)C(O)C(O)C3O)c(=S)c2C#N)cc1 (stereo not drawn)
inactive: [1] -17.7% | [2] -3.7% | [3] 6.6% | [4] 3.95% | [5] 1.3% | [6] 6.2%

Cc1nc2c(Cl)cc(Cl)cc2c(Cl)c1CCCl
inactive: [1] 29.9% | [2] 30.2% | [3] 49.5% | [4] 18.9% | [5] 39.6% | [6] 45.6%

O=S(=O)(Nc1cccc(F)c1)c1ccc(F)cc1
inactive: [1] -12.5% | [2] -10.4% | [3] -3.6% | [4] 0.3% | [5] -9.95% | [6] 11.6%

O=C1CSCN1N1CSCC1=O
inactive: [1] -5.85% | [2] 3.1% | [3] 7.85% | [4] -4.35% | [5] 8.95% | [6] 18.8%

Cc1ccc(-c2n[nH]c(=O)n2N)cc1
inactive: [1] 3.5% | [2] -23% | [3] 0.85% | [4] 5.45% | [5] 0.45% | [6] 7.25%

COc1ccc(-n2cnc3c(cnn3C3OC(CO)C(O)C3O)c2=O)cc1 (stereo not drawn)
inactive: [1] 8.7% | [2] 2.95% | [3] 8.45% | [4] 23.3% | [5] -4.25% | [6] 3.3%

COc1ccc2c(c1)CC[C@@H]1[C@@H]2CC[C@]2(C)C(=O)/C(=N/O)C[C@@H]12
inactive: [1] -15% | [2] 4.85% | [3] 1.85% | [4] -34% | [5] 31.5% | [6] -14.2%

COc1ccc(C(O)C(=O)c2nc3ccc(Cl)cc3[nH]c2=O)cc1 (stereo not drawn)
inactive: [1] -30.1% | [2] -28.6% | [3] -22.2% | [4] -33.7% | [5] -16.6% | [6] -20.2%

O=C(NCCc1c[nH]c2ccccc12)C1CC1
inactive: [1] -40% | [2] 16.6% | [3] -14.8% | [4] -32.2% | [5] 7.05% | [6] -25.9%

CCCCNC(=O)CC
inactive: [1] 3.1% | [2] -11.2% | [3] 3% | [4] 4.85% | [5] 14.9% | [6] -1.95%

CCNC(=O)C(C(=O)OCCN(CC)CC)c1ccccc1 (stereo not drawn)
inactive: [1] 2.05% | [2] 5.7% | [3] -3.3% | [4] -1.05% | [5] -14.7% | [6] 16.7%

COc1ccc(Br)cc1/C=N\NC(=O)c1ccccc1N(C)C
inactive: [1] -24.2% | [2] -11.6% | [3] -10.8% | [4] 6.6% | [5] -3.05% | [6] -4.25%

O=C1c2ccccc2C(=O)N1c1ccc(C(F)(F)F)cc1[N+](=O)[O-]
inactive: [1] -1.25% | [2] 16.2% | [3] 19.7% | [4] -15.8% | [5] 14.5% | [6] 7.2%

Oc1cc2ccc3c(c2cc1O)CCc1cn[nH]c1-3
inactive: [1] 7.1% | [2] 9.25% | [3] 17.5% | [4] -0.55% | [5] 15.8% | [6] 15.5%

O=S(=O)(Nc1ccc(C(F)(F)F)cc1)c1ccc(F)cc1
inactive: [1] -5.7% | [2] 7.35% | [3] 26% | [4] 15.9% | [5] -0.95% | [6] 28.1%

CN(N=O)C(=O)NCc1ccc(Cl)cc1
inactive: [1] -0.1% | [2] 15.8% | [3] 17.6% | [4] 12.4% | [5] 8.05% | [6] 1.15%

CCCCc1c2c([n+]([O-])c3c1CCCC3)CCCC2
inactive: [1] 29.4% | [2] 30.3% | [3] 54.1% | [4] -11.2% | [5] 17.2% | [6] 20.1%

CC1(c2ccc(Cl)cc2)NC(=O)N(CC(N)=O)C1=O (stereo not drawn)
inactive: [1] 3.6% | [2] -0.1% | [3] -10.8% | [4] -11% | [5] -7.8% | [6] 8.6%

Clc1cnc(/N=C/c2ccc(/C=N/c3ncc(Cl)cc3Cl)cc2)c(Cl)c1
inactive: [1] 13% | [2] -21.8% | [3] 6.05% | [4] 10% | [5] -5.8% | [6] 16.4%
